Values without a mark were called inactive. The source made the active and inactive calls. Calls come from the whole dose curve; as a rule, active = well fitted curve in the direction sought with a large enough effect in the repeat runs; inconclusive = weak or mixed curves; inactive = flat fitted curve, though single readings scatter.
Test: qHTS assay to test for compound auto fluorescence at 590 nm (red) in HepG2 cells (AID 720674)
Settings: HepG2 autofluorescence, red 540/590 nm, 1 h; series mostly up to 91.3 µM; fluorescence, relative to Rose Bengal: at the top concentration
In short: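 Red autofluorescence (Ex/Em 540/590 nm, Rose Bengal sodium equivalents) was measured in HepG2 cells, 2,000 per well in MEM plus 10% FBS, plated overnight at 37 C. Readings were taken 1 hr after adding 23 nL compound or DMSO, at 37 C and 5% CO2.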
% is set by controls: 0 for no effect and ±100 for the full control effect.

Row | Compound | fluorescence, relative to Rose Bengal | outcome
1 | O=C1NC(=O)C(=O)C(=O)N1 | 0.0955% [at 95.7 µM] | –
2 | CC(=O)NNc1ccccc1 | 0.11% | –
3 | Clc1ccccc1 | -0.0343% | –
4 | NNCCO | -0.116% | –
5 | CCOP(=S)(OCC)Oc1ccc(S(C)=O)cc1 (stereo not given) | -0.0386% | –
6 | O=C(NC(=O)c1cc(F)c(F)cc1Cl)Nc1cc(F)ccc1N1CCC(C(=O)O)CC1 | 0.211% [at 46 µM] | –
7 | C[C@]12C=CC3=C4CCC(=O)C=C4CC[C@H]3[C@@H]1CC[C@@H]2O | 0.087% | –
8 | Nc1c(Br)cc(Br)c2c1C(=O)c1ccccc1C2=O | -0.0013% [at 18.6 µM] | –
9 | O=C(O)CCCOc1ccc(Cl)cc1Cl | – | inactive
10 | CC(C)c1ccc(NC(=O)N(C)C)cc1 | 0.111% | –
11 | CC(=O)OC(c1ccccc1)C(Cl)(Cl)Cl (stereo not given) | 0.0836% | –
12 | c1ccc2sc(SNC3CCCCC3)nc2c1 | – | inactive
13 | NCCc1cc(O)c(O)cc1O | 0.983% [at 46 µM] | –
14 | O=[N+]([O-])c1cc(Cl)c(Cl)cc1Cl | -0.167% | –

Test: qHTS assay to test for compound auto fluorescence at 535 nm (green) in HepG2 cells (AID 720675)
Settings: green autofluorescence 485/535 nm, 1 h; series mostly up to 91.3 µM; fluorescence, % of fluorescein control: at the top concentration

Row | Compound | fluorescence, % of fluorescein control | outcome
15 | CCc1ccccc1N | 0.0228% | –
16 | Cc1cccc(C)c1NC1=NCCCS1 | -0.065% [at 46 µM] | –
17 | C[CH2][Hg][S]c1ccccc1C(=O)O | – | inactive
18 | CC1(C)[C@H](C(=O)O[C@H](C#N)c2cccc(Oc3ccccc3)c2)[C@@H]1C=C(Br)Br | – | inactive
19 | [Cl-].[Cl-].[Hg+2] | – | inactive
20 | CN1C(=O)CN=C(c2ccccc2)c2cc([N+](=O)[O-])ccc21 | 0.0428% [at 46 µM] | –
21 | C=CCN1C[C@H](C)N([C@H](c2ccc(C(=O)N(CC)CC)cc2)c2cccc(OC)c2)C[C@H]1C | 0.0185% [at 46 µM] | –
22 | COc1ccc(C(=O)c2c(C)n(CCN3CCOCC3)c3ccccc23)cc1 | -0.0165% [at 46 µM] | –
23 | O=CC=O | – | inactive
24 | C=C(C)C(=O)OCCCCOC(=O)C(=C)C | 0.0287% | –
25 | CCCCCBr | -0.0553% [at 95.7 µM] | –
26 | CC(C)[C@@H](C(=O)O[C@@H](C#N)c1cccc(Oc2ccccc2)c1)c1ccc(Cl)cc1 | – | inactive
27 | Nc1ccccc1C(=O)OCCc1ccccc1 | – | inactive
28 | O=C(O)C(O)C(O)C(=O)O (stereo not given) | -0.0026% | –
29 | CC(C)(C)N(NC(=O)c1ccc(Cl)cc1)C(=O)c1ccccc1 | 0.0946% | –
30 | COP(=O)(OC)OC(Br)C(Cl)(Cl)Br (stereo not given) | – | inactive
31 | Cc1ncc(C[n+]2csc(CCO)c2C)c(N)n1 | – | inactive
32 | Nc1ccc2c(c1)Cc1ccccc1-2 | -0.0555% | –
33 | CCC(C)(C)O | -0.0758% | –

Row | Compound | fluorescence, % of fluorescein control | outcome
34 | CCC1(CCC(C)C)C(=O)NC(=O)NC1=O | 0.031% | –
35 | CN1CC[C@]23c4c5ccc(O)c4O[C@H]2[C@@H](O)C=C[C@H]3[C@H]1C5 | 0.0048% | –
36 | NP(N)(=O)NC(=O)c1ccc(F)cc1 | -0.0701% [at 46 µM] | –
37 | CN(C)c1ccc(N=O)cc1 | – | inactive
38 | C[Si](Cn1cncn1)(c1ccc(F)cc1)c1ccc(F)cc1 | – | inactive
39 | O=C1NC(=O)C(=O)C(=O)N1 | -0.0579% [at 95.7 µM] | –
40 | CC(=O)NNc1ccccc1 | 0.0696% | –
41 | Clc1ccccc1 | -0.0432% | –
42 | NNCCO | -0.0409% | –
43 | CCOP(=S)(OCC)Oc1ccc(S(C)=O)cc1 (stereo not given) | -0.0476% | –
44 | O=C(NC(=O)c1cc(F)c(F)cc1Cl)Nc1cc(F)ccc1N1CCC(C(=O)O)CC1 | -0.0892% [at 46 µM] | –
45 | C[C@]12C=CC3=C4CCC(=O)C=C4CC[C@H]3[C@@H]1CC[C@@H]2O | 0.112% | –
46 | Nc1c(Br)cc(Br)c2c1C(=O)c1ccccc1C2=O | 0.0991% [at 18.6 µM] | –
47 | O=C(O)CCCOc1ccc(Cl)cc1Cl | – | inactive
48 | CC(C)c1ccc(NC(=O)N(C)C)cc1 | -0.0937% | –
49 | CC(=O)OC(c1ccccc1)C(Cl)(Cl)Cl (stereo not given) | 0.184% | –
50 | c1ccc2sc(SNC3CCCCC3)nc2c1 | – | inactive
51 | NCCc1cc(O)c(O)cc1O | -0.0691% [at 46 µM] | –
52 | O=[N+]([O-])c1cc(Cl)c(Cl)cc1Cl | -0.0124% | –

Test: qHTS assay to test for compound auto fluorescence at 460 nm (blue) in HEK293 cells (AID 720678)
Settings: blue autofluorescence 405/460 nm; series mostly up to 91.3 µM; fluorescence, % of triamterene: at the top concentration
In short: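 Cells were seeded and left to adhere for 4-5 hr at 37C. Compounds were then pin-transferred. After an overnight incubation at 37C under 5% CO2, intrinsic fluorescence at 405/460 nm was measured and referenced to triamterene.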

Row | Compound | fluorescence, % of triamterene | outcome
53 | CCc1ccccc1N | 0.0021% | –
54 | Cc1cccc(C)c1NC1=NCCCS1 | -0.0065% [at 46 µM] | –
55 | C[CH2][Hg][S]c1ccccc1C(=O)O | – | inactive
56 | CC1(C)[C@H](C(=O)O[C@H](C#N)c2cccc(Oc3ccccc3)c2)[C@@H]1C=C(Br)Br | – | inactive
57 | [Cl-].[Cl-].[Hg+2] | – | inactive
58 | C=CCN1C[C@H](C)N([C@H](c2ccc(C(=O)N(CC)CC)cc2)c2cccc(OC)c2)C[C@H]1C | -0.158% [at 46 µM] | –
59 | COc1ccc(C(=O)c2c(C)n(CCN3CCOCC3)c3ccccc23)cc1 | -0.0057% [at 46 µM] | –
60 | O=CC=O | – | inactive
61 | C=C(C)C(=O)OCCCCOC(=O)C(=C)C | -0.0949% | –
62 | O=C(O)C(O)C(O)C(=O)O (stereo not given) | 0.0041% | –
63 | CC(C)(C)N(NC(=O)c1ccc(Cl)cc1)C(=O)c1ccccc1 | 0.0703% | –
64 | Cc1ncc(C[n+]2csc(CCO)c2C)c(N)n1 | – | inactive
65 | Nc1ccc2c(c1)Cc1ccccc1-2 | -0.0227% | –
66 | CCC1(CCC(C)C)C(=O)NC(=O)NC1=O | -0.147% | –
67 | CN1CC[C@]23c4c5ccc(O)c4O[C@H]2[C@@H](O)C=C[C@H]3[C@H]1C5 | -0.147% | –
68 | NP(N)(=O)NC(=O)c1ccc(F)cc1 | 0.0784% [at 46 µM] | –
69 | CN(C)c1ccc(N=O)cc1 | – | inactive
70 | C[Si](Cn1cncn1)(c1ccc(F)cc1)c1ccc(F)cc1 | – | inactive
71 | Clc1ccccc1 | -0.0744% | –
72 | NNCCO | 0.0679% | –
73 | CCOP(=S)(OCC)Oc1ccc(S(C)=O)cc1 (stereo not given) | -0.0363% | –
74 | O=C(NC(=O)c1cc(F)c(F)cc1Cl)Nc1cc(F)ccc1N1CCC(C(=O)O)CC1 | 0.0105% [at 46 µM] | –
75 | Nc1c(Br)cc(Br)c2c1C(=O)c1ccccc1C2=O | -0.127% [at 18.6 µM] | –
76 | O=C(O)CCCOc1ccc(Cl)cc1Cl | – | inactive
77 | CC(C)c1ccc(NC(=O)N(C)C)cc1 | -0.0461% | –
78 | c1ccc2sc(SNC3CCCCC3)nc2c1 | – | inactive
79 | NCCc1cc(O)c(O)cc1O | 0.0828% [at 46 µM] | –
80 | O=[N+]([O-])c1cc(Cl)c(Cl)cc1Cl | -0.234% | –

— PubChem BioAssay (Tox21)
